Sm TGR inh: S. mansoni TGR enzyme inhibition; Potency, µM (highest dose often 114 µM), for inactives: at the top dose activity change, negative = inhibition, actives largely listed as inhibitors; AID 485364; purified TGR, DTNB reduction, TNB absorbance 405 nm; Q962Y6; 3% of 360,000 active; active means well fitted inhibition curve with a large enough effect; inconclusive means small, poorly fitted or top-dose-only effect; inactive means no such curve, though single readings can be large or run the other way; further: on the % scale 0 is the no-effect control and ±100 the full control effect; nearly all actives have a fitted effect of over 60% in size
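First, TGR (20 nM dispensed) and NADPH were mixed with compound. Second, a 15 min room-temperature incubation followed. Third, further NADPH and then DTNB were added to start the reaction. Finally, TNB absorbance was monitored kinetically.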
SARS PLpro yeast: inhibitors of SARS-CoV papain-like protease in yeast; S. cerevisiae expressing SARS-CoV PLpro, growth rescue; Potency, µM (highest dose often 32.9 µM), for inactives: top-dose activity, positive = growth rescue, usual class: activators; 0.19% of 330,000 active; calls by dose curve; further: 0% is about no effect; nearly all actives have a fitted effect of over 55% in size
The depositor's hits bear a star; ? = inconclusive; / = no result shown; [ ] = dose if it differs, or a comment. Rows were chosen to be rich in hits. Some 3% of all compounds tested hit in one or more screens of this group. Potency means the concentration at half of the fitted maximal effect.

SMILES	Sm TGR inh	SARS PLpro yeast
CCOc1ccc(Nc2nc(N)nc(CN3CCN(c4ccccc4F)CC3)n2)cc1	-3%	-1%
CCN1C(=O)C(=O)c2cc(C)ccc21	/	11µM*
COc1cc(/C=C/c2nc3cc(Cl)ccc3c(=O)n2-c2cccc(C(F)(F)F)c2)cc(OC)c1OC	6%	/
COc1ccc(OC)c(S(=O)(=O)N2CC=C(c3c(C)n(CC(=O)N4CCCC4)c4ccccc34)CC2)c1	-35%	/
CCOc1ccc(CCNC(=O)c2ccc(CS(=O)(=O)Cc3ccccc3Cl)o2)cc1OCC	-26%	/
CC1CCCN(C(=O)C(C)Nc2cc(Cl)ccc2N2CCOCC2)C1 (centres undefined)	40µM*	5%
CC(=O)Nc1ccc(NC2=C(Cl)C(=O)c3ccccc3C2=O)cc1	0.89µM*	1%
CCN(CC)CCCNC(=O)c1[nH]c2ccccc2c1Sc1ccc(Cl)cc1	5µM*	-1%
COc1cc(OC)c(C(=O)NCc2nc(-c3ccccc3)no2)cc1OC	-3%	/
CCc1ccc(NC(=O)CC(NCc2cccnc2)C(=O)O)cc1 (centres undefined)	8%	/
CC(C)NC(=O)c1nn2c(C(F)(F)F)cc(-c3ccco3)nc2c1Cl	?	-1%
COc1ccc(C(=O)N2c3ccc(C)cc3C(C)(c3ccccc3)CC2(C)C)cc1 (centres undefined)	0%	/
COc1ccc(C(=O)N/N=C\c2coc3ccccc3c2=O)cc1	?	0%
c1ccc(C2[C@H]3CN(CC4CCCCC4)[C@H](c4ccccc4)C34CC2(c2cccnc2)C4)cc1 (some centres undefined)	45µM*	-2%
CC(=O)NC(C)C(=O)OCC(=O)Nc1ccc(Br)cc1 (centres undefined)	12%	22%
CC1=C/C(=N\OS(=O)(=O)c2ccccc2)C(C(C)C)=CC1=O	?	-92%
COc1ccc(CNC(=O)C(C)n2c(=O)cc(C)c3c(C)nn(-c4ccccc4)c32)cc1 (centres undefined)	-5%	/
COc1cccc(C2C=C(c3ccc(Br)s3)Nc3ncnn32)c1OC (centres undefined)	?	-7%
COCCNC(=O)CCCn1c(SCC(=O)c2ccc(F)cc2)nc2c(sc3ccccc32)c1=O	-1%	/
COc1nc(C)cc(C)c1S(=O)(=O)c1ccccc1	15%	-1%
CCCCN1C(=O)CC(Sc2ccccc2C(=O)O)C1=O (centres undefined)	20µM*	1%
CCCCOc1ccc(C(=O)Nc2onc3c2CCCC3)cc1	0%	/
O=C1Nc2ccccc2/C1=N\N=C\C1=C(N2CCOCC2)C(=C\c2ccccc2)/CC1	45µM*	0%
CCOC(=O)c1ccc2c(c1)N(CC(=O)Nc1ccc(C)cc1C)C(=O)c1ccccc1S2	0%	/
CCCN(CCC)CCNC(=O)CS(=O)Cc1nc(-c2ccc(C)cc2)oc1C (centres undefined)	-3%	3%
SMILES	Sm TGR inh	SARS PLpro yeast
O=C(CSc1nc(-c2cccs2)cc(C(F)(F)F)n1)Nc1ccccc1Cl	3%	/
C[C@@H](CN1C2=NC[C@H](C)N2C[C@H]1Cc1ccc(O)cc1)NC(=O)CCC1CCCCC1	?	1%
Cc1ccc2c(c1)CCCN2N=O	-8%	?
N#CC1=C(N)C(C#N)(C#N)[C@H](c2ccncc2)[C@H]2CC3(CC=C12)OCCO3	79µM*	4%
COc1ccc(OC)c(CNC(=O)C2CCN(S(=O)(=O)N3CCCC3)CC2)c1	79µM*	-9%
O=C(CCS(=O)(=O)Cc1ccccc1)N1CCN(c2ccccc2)CC1	-2%	10%
COC(CNC(=O)c1ccc(CS(=O)(=O)c2ccc(C)cc2)o1)OC	3%	-2%
Cn1c(N2CCOCC2)nc2c1c(=O)n(Cc1ccc(Cl)c(Cl)c1)c(=O)n2C	-1%	-13%
Cc1ccc(C)c(N2CCN(S(=O)(=O)c3ccc(-c4cc(C(F)(F)F)on4)s3)CC2)c1	12%	/
CCCC1N=C2c3ccccc3N=C(SCC(=O)NCCc3ccc(Cl)cc3)N2C1=O (centres undefined)	0%	/
O=c1cc(CCl)[nH]c2nc3ccccc3n12	22µM*	-1%
Cc1c(C(=O)OC2CCCCC2)[nH]c2c1C(=O)CC(c1ccc(C(C)(C)C)cc1)C2 (centres undefined)	7%	/
CCn1c(=O)c2cc(C(=O)NCCc3cc(OC)ccc3OC)sc2c2ccccc21	-3%	/
Cc1cc(C(=O)NNC(=S)NCc2ccco2)n(C)n1	22µM*	9%
CC(C)(C)c1ccc(C(=O)NNC(=S)NCc2ccco2)cc1	-2%	1%
O=C(NCC(=O)N(Cc1ccco1)C(C(=O)NC1CCCC1)c1cccnc1)c1cccs1 (centres undefined)	-29%	3%
OCCCc1nc2n(n1)C(c1ccccc1)C=C(c1ccc(F)cc1)N2 (centres undefined)	20µM*	15%
O=C(Cn1cnc2onc(-c3ccc(F)cc3)c2c1=O)Nc1ccc(F)c(Cl)c1	-3%	/
CCC(=O)N1CCc2cc(Br)cc(S(=O)(=O)N3CCN(c4ccccc4OC)CC3)c21	6%	/

Screening results deposited in PubChem BioAssay by National Center for Advancing Translational Sciences (NCATS).
